Structures are written as SMILES. Active and inactive are the calls of the source.

In PubChem BioAssay one finds composite z-score and z-score data, which are given here for seven molecules.

In assay [1] the test system is Wnt5a (protein binding on small-molecule microarray). Kind of assay: small molecules binding Wnt5a protein – biophysical, small-molecule microarray, 635/667 nm fluorescence, primary screen (AID 1142).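 Also: fluorescence read at 667 nm with signal to noise per printed feature.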 As to conditions: 635 nm fluorescence, higher = more signal.
Assay [2] is described as follows: ATP-based viability of Huh7 replicon cells – cell-based, CellTiter-Glo luminescence, basal, 48 h, cytotoxicity control for HCV replication inhibitor project, primary screen (AID 1143).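 Also: Huh7 hepatoma cells carrying a hepatitis C replication reporter with no stimulus; test concentration not given here.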 As to conditions: higher = more signal, called active from +8 up or from −8 down. For orientation: In antiviral work, replicon cells carry a viral genome segment that copies itself.

A short description of assay [3]: basal CRE-LacZ reporter activity in PC12 – cell-based, unstimulated, primary screen (AID 1145). To be noted: no forskolin, luminescence, 4.5 h, higher = more signal, called active from +8 up or from −8 down.
The nature of assay [4]: forskolin-driven CRE-LacZ activity in PC12 – cell-based, CRE-LacZ reporter, forskolin-stimulated, primary screen (AID 1146).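 Also: PC12 cells with 6xCRE LacZ reporter stimulated by forskolin 10 µM; beta-galactosidase reporter signal reflecting CREB driven transcription.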 To be noted: luminescence, 4.5 h, higher = more signal, called active from +8 up or from −8 down.
Assay [5] has as its target Streptavidin (Streptomyces avidinii) (UniProt P22629). Put plainly: compounds binding control protein streptavidin – biophysical, small-molecule microarray, 635/667 nm fluorescence, artefact control for SMM compound annotation, primary screen (AID 1147).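 Also: signal reflects streptavidin binding to arrayed compounds as a control protein.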 To be noted: higher = more signal.
Assay [6] is described as follows: probe aInhba binding on compound microarray – biochemical, small-molecule microarray, 635/667 nm fluorescence, primary screen (AID 1148).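 Also: score merges 667nm spot fluorescence with signal-to-noise for antibody binding to printed compounds.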 As to conditions: higher = more signal.
Assay [7] deals with Torsin-1A (Homo sapiens) (UniProt O14656). Put plainly: TOR1A wild-type binding on microarray – cell lysate, small-molecule microarray, lysate, 635/667 nm, primary screen (AID 1149). As to conditions: COS7 hTOR1A-WT lysate, 635 nm fluorescence, higher = more signal.
Chain of Torsin-1A (Homo sapiens) (O14656 whole entry, looked up): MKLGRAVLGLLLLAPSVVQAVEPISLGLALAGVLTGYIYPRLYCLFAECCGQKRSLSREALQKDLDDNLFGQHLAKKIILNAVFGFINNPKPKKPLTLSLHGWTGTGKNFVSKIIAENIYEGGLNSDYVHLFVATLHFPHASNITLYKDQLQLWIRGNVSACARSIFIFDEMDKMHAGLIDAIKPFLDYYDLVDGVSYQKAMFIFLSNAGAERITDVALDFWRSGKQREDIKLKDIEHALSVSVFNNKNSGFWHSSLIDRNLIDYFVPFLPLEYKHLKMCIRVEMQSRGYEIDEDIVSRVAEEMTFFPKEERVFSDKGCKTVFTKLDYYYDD
Assay [8] shares this target. Kind of assay: torsin A mutant lysate binding on microarrays – cell lysate, small-molecule microarray, COS7 lysate, 635/667 nm fluorescence, primary screen (AID 1150).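 Also: score pools 667 nm emission and signal to noise measuring lysate protein binding.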 As to conditions: COS7 hTOR1A mutant lysate, 635 nm fluorescence, higher = more signal.
Assay [9] has as its system Sonic hedgehog protein (Shh). Kind of assay: Sonic hedgehog microarray binding compounds – biochemical, small-molecule microarray, 635/667 nm fluorescence, primary screen (AID 1151).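 Also: Shh protein binding to compounds spotted on small-molecule microarray slides; score combines spot fluorescence intensity with signal-to-noise across triplicate slides.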 As to conditions: 635 nm fluorescence, higher = more signal.
Assay [10] is described as follows: optical density shifts of acrAB sulA E. coli – strain DRC41, OD650, 48 h, E. coli filamentation inducer project, primary screen (AID 1152).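 Also: E. coli MC1000 strain DRC41 lacking acrAB efflux pump and sulA.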 To be noted: higher = more signal, called active from +8 up or from −8 down.
A short description of assay [11]: probe aLefty1 binding on compound microarray – biochemical, small-molecule microarray, 635/667 nm fluorescence, primary screen (AID 1153).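 Also: score merges spot fluorescence with signal-to-noise ratio from the scanned slide images.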 To be noted: higher = more signal.
Assay [12] in a line: plasmodial surface anion channel blockers, osmotic lysis – cell-based, P. falciparum Indochina, OD700, 1 h, primary screen (AID 1154). As to conditions: P. falciparum Indochina infected RBC osmotic lysis, higher = more signal, called active from +8 up or from −8 down.
Assay [13] in a line: plasmodial surface anion channel blockers, osmotic lysis – cell-based, P. falciparum Indochina, OD700, 2 h, primary screen (AID 1155).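 Also: lysis reports solute entry through the parasite surface anion channel PSAC.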 As to conditions: P. falciparum Indochina infected erythrocytes, higher = more signal, called active from +8 up or from −8 down.
A short description of assay [14]: changes in parasitized red cell lysis, either direction – P. falciparum Indochina, OD700, 3 h, PSAC antagonist project, primary screen (AID 1156). As to conditions: P. falciparum-infected erythrocytes, osmotic lysis, higher = more signal, called active from +8 up or from −8 down.
Assay [15] is described as follows: plasmodial surface anion channel blockers, osmotic lysis – cell-based, P. falciparum Indochina, OD700, 18 h, primary screen (AID 1157). As to conditions: P. falciparum Indochina infected erythrocytes, osmotic lysis OD700, 18 h; higher = more signal, called active from +8 up or from −8 down.
Assay [16] in a line: S6 kinase pathway phospho-S6 level changes – cell-based, A549, cytoblot, luminescence, serum-stimulated, primary screen (AID 1158).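 Also: serum-stimulated A549 lung adenocarcinoma cells; signal is phosphorylated S6 detected by cytoblot immunostaining with HRP secondary.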 To be noted: 5 h, higher = more signal.
Assay [17] has as its target NADPH oxidase 2 (Homo sapiens) (UniProt P04839). Put plainly: compounds shifting NOX2 Amplex Red fluorescence – cell-based, HEK293-NOX2, PMA-stimulated, NOX inhibitor project, primary screen (AID 1159). Also: test concentration not given here. As to conditions: 45 min, higher = more signal, called active from +8 up or from −8 down.
Assay [18] deals with NADPH oxidase 4 (Homo sapiens) (UniProt Q9NPH5). Kind of assay: compounds shifting NOX4 Amplex Red fluorescence – cell-based, HEK293-NOX4, tetracycline-induced, NOX inhibitor project, primary screen (AID 1160). To be noted: HEK293-NOX4, Amplex Red H2O2 fluorescence, 45 min; higher = more signal, called active from +8 up or from −8 down.
Chain of NADPH oxidase 4 (Homo sapiens) (Q9NPH5 whole entry, looked up): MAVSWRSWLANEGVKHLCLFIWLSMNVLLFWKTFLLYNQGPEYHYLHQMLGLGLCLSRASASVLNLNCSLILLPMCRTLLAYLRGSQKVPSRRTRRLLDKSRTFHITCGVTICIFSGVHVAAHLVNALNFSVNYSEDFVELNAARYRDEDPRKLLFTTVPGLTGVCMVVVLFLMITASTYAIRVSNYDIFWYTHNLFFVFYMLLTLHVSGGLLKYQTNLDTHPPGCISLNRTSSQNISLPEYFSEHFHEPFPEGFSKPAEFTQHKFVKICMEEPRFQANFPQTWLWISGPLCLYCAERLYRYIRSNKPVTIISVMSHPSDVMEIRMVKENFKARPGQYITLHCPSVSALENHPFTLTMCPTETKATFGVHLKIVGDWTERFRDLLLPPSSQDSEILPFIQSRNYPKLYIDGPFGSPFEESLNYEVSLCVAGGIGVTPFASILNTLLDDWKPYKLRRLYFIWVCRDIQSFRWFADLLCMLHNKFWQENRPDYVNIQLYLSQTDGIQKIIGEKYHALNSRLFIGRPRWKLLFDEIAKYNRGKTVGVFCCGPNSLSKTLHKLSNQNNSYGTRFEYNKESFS
Assay [19] deals with NADPH oxidase 5 (Homo sapiens) (UniProt Q96PH1). Kind of assay: compounds shifting NOX5 Amplex Red fluorescence – cell-based, HEK293-NOX5, NOX inhibitor project, primary screen (AID 1161). To be noted: HEK293-NOX5, ionomycin, 45 min, higher = more signal.
Chain of NADPH oxidase 5 (Homo sapiens) (Q96PH1 whole entry, looked up): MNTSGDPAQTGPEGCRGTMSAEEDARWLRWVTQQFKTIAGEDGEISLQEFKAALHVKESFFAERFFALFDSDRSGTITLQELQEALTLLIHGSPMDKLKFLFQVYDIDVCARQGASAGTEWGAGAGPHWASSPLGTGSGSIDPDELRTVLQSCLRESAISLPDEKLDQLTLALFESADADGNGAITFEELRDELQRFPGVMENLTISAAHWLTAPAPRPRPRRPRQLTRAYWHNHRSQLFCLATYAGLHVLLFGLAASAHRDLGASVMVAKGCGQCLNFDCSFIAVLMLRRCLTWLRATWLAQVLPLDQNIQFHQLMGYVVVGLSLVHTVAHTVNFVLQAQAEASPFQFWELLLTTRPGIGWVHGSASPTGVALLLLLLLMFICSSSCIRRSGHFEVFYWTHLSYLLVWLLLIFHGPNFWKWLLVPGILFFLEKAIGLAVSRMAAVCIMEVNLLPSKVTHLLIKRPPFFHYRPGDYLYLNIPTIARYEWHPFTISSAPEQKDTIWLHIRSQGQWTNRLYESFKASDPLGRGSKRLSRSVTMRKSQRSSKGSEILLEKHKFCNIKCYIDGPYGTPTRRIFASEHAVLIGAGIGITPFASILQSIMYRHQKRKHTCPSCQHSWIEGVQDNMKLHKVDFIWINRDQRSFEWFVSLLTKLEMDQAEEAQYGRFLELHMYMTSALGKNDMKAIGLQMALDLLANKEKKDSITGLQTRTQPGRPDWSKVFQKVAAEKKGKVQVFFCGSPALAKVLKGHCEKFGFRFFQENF

Chain of Streptavidin (Streptomyces avidinii) (P22629 whole entry, looked up): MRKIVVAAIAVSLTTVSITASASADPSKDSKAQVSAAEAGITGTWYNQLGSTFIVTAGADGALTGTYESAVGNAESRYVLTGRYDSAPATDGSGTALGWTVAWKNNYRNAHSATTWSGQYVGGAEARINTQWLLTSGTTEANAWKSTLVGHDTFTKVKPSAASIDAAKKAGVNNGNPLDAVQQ
Chain of NADPH oxidase 2 (Homo sapiens) (P04839 whole entry, looked up): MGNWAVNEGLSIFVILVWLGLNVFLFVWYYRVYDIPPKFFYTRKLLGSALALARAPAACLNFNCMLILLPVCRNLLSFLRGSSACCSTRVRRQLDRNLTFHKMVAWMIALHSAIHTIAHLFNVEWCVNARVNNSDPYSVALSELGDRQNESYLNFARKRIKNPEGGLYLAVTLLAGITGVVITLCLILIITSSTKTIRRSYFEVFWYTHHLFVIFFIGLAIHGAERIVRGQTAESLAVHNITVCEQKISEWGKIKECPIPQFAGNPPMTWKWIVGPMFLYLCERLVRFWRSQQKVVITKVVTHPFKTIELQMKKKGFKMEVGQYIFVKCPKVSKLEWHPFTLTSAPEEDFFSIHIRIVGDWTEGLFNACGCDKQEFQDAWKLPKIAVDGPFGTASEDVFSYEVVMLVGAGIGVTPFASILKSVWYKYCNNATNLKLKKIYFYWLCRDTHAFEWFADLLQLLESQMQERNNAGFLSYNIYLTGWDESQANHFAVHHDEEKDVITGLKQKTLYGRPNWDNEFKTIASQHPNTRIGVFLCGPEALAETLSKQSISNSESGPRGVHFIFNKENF

As to `C=CCOC(=O)[C@@H]1[C@H]2C(=O)O[C@H](c3ccccc3)[C@H](c3ccccc3)N2[C@H](c2ccc(OCCOC(=O)[C@H]3C[C@H]4C(=O)N5CCC[C@H]5C(=O)N4[C@H]3c3ccc(O)cc3)cc2)[C@@]12C(=O)Nc1ccccc12`, the composite z-score in [1] came out at 1.32; in [5], 0.239; in assay [6], 1.03; in assay [7], 0.885; in [8], 0.283; in assay [9], 1.68. In addition, the composite z-score in assay [11] was found to be 0.244. Further, the z-score is -3.23 (inactive) in [2]; -0.402 (inactive) in assay [3]; -1.32 (inactive) in [4]; 2.34 (inactive) in [10]; 3.21 (inactive) in assay [12]; 0.288 (inactive) in assay [13]. Besides, the z-score in assay [14] is -2.79 (inactive); in [15], -1.39 (inactive); in assay [16], 0.557; in [17], 1.56 (inactive); in assay [18], 0.0128 (inactive); in [19] it was 2.16.

In the case of `COc1ccc([Si](C)(C)[C@H]2[C@H](CCO)O[C@@]3(C(=O)N(Cc4ccccc4)c4ccc(N5C(=O)c6cccc7cccc5c67)cc43)[C@@H]2C)cc1`, the composite z-score in assay [1] was -0.234; in [5], -0.3; in [6] it was -0.0791; in assay [7], -0.144; in [8] it was 0.0743; in [9], 0.145. The molecule further showed a composite z-score in assay [11] of -0.105. For the same molecule, the z-score is -5.81 (inactive) in [2]; 4.04 (inactive) in [3]; -1.36 (inactive) in [4]; 1.85 (inactive) in assay [10]; 3.41 (inactive) in assay [12]; 2.34 (inactive) in assay [13]. For the same molecule, the z-score in [14] is 1.36 (inactive); in assay [15], 1.65 (inactive); in assay [16] it was 0.314; in assay [17], -1.35 (inactive); in [18], 0.163 (inactive); in [19] it was 0.513.

Take `O=C1O[C@@H](c2ccccc2)[C@@H](c2ccccc2)N2[C@@H](c3ccc(O)cc3)[C@]3(C(=O)Nc4ccc(C#CC5(O)CCCCCC5)cc43)[C@@H](C(=O)Nc3nc4ccccc4s3)[C@H]12`: the composite z-score is 0.285 in [1]; 1.99 in assay [5]; -0.438 in assay [6]; 0.752 in [7]; 0.757 in assay [8]; 0.741 in assay [9]. This molecule registered a composite z-score in assay [11] of 0.271. Further, the z-score in assay [2] was -2.23 (inactive); in assay [3], 0.204 (inactive); in [4], -0.908 (inactive); in assay [10], 1.74 (inactive); in assay [12] it was 0.733 (inactive); in assay [13], -0.232 (inactive). Moreover, the z-score was 0.445 (inactive) in [14]; -0.713 (inactive) in [15]; 1.16 in [16]; 1.62 (inactive) in [17]; -1.27 (inactive) in [18]; 1.96 in assay [19].

Turning to `[N-]=[N+]=Nc1ccccc1C[C@@]1(C(=O)N2CCOCC2)N=C(c2ccc(OCCCO)cc2)O[C@@H]1c1ccccc1N=[N+]=[N-]`, the composite z-score in assay [1] was found to be 0.372; in assay [5], 0.955; in assay [6], 0.0982; in [7], 0.644; in [8] it was 0.407; in assay [9], 0.174. The molecule further yielded a composite z-score in assay [11] of 0.241. Also, the z-score in [2] is -5.17 (inactive); in [3], 2.75 (inactive); in [4] it was -1.37 (inactive); in assay [10], 1.94 (inactive); in [12], 29.9 (active); in [13], 27.6 (active). For the same molecule, the z-score in assay [14] was 3.13 (inactive); in assay [15], 4.27 (inactive); in assay [16] it was 2.07; in [17] it was 0.781 (inactive); in assay [18], 0.516 (inactive); in assay [19] it was -0.745.

For the molecule `C=CCC(OC(C)=O)[C@@H]1[C@@H](N(Cc2cc3ccccc3o2)C(=O)Cc2ccc(F)cc2)c2cc(OCCCO)ccc2N1C(=O)c1ccc(-c2ccccc2)cc1` (stereo partly drawn), the composite z-score in [1] is -0.125; in assay [5] it was -0.117; in assay [6], -0.0313; in assay [7], -0.583; in assay [8], -0.159; in [9], 0.0351. Further, the composite z-score in assay [11] turned out to be 0.0091. Moreover, the z-score is 0.15 (inactive) in assay [2]; 0.787 (inactive) in assay [3]; -0.775 (inactive) in assay [4]; 1.66 (inactive) in assay [10]; -0.171 (inactive) in assay [12]; 0.229 (inactive) in assay [13]. Further, the z-score was -0.454 (inactive) in assay [14]; 0.0413 (inactive) in assay [15]; 0.437 in [16]; 0.578 (inactive) in assay [17]; 0.684 (inactive) in [18]; 0.314 in [19].

`CCC(=O)[C@]12O[C@@]3([C@@H]4C(=O)OCC[C@@H]41)N(CC)C(C)=C(C(=O)OC)[C@@H](c1ccccc1)N3C2=O`: the composite z-score in assay [1] was -0.0488; in [5] it was -0.194; in assay [6], -0.283; in assay [7], -0.0028; in [8] it was -0.063; in [9], 1.92. In assay [11], this molecule displayed a composite z-score of -0.29. Moreover, the z-score is -3.62 (inactive) in assay [2]; -0.0708 (inactive) in assay [3]; -1.58 (inactive) in assay [4]; 0.362 (inactive) in assay [10]; 0.91 (inactive) in [12]; -0.071 (inactive) in [13]. Besides, the z-score in assay [14] was -1.35 (inactive); in [15] it was -1.08 (inactive); in assay [16], 0.815; in [17], 1.5 (inactive); in assay [18], -1.36 (inactive); in [19] it was 0.922.

For `C=CCN(C(=O)C1N(c2ccc(CCO)cc2)C(=O)C2C(C(=O)O)C3C=CC21O3)C(C)(C)C` (stereo not drawn), the composite z-score was -0.505 in assay [1]; -2.01 in assay [5]; -0.227 in [6]; -3.07 in assay [7]; -1.77 in [8]; -1.34 in [9]. Moreover, the composite z-score in [11] is 0.0445. Also, the z-score in [2] is -1.93 (inactive); in assay [3], -0.623 (inactive); in [4], -0.819 (inactive); in [10] it was 2.75 (inactive); in [12], 0.0302 (inactive); in [13] it was -1.14 (inactive). The z-score in assay [14] was -1.43 (inactive); in assay [15] it was -1.91 (inactive); in assay [16] it was 0.434; in assay [17], 1.9 (inactive); in assay [18] it was -1.46 (inactive); in assay [19] it was 0.845.
